Test results: PubChem BioAssay (EPA / NIEHS)
Inconclusive results are not listed. The source made the active and inactive calls. How the source made its calls: active means hit-call score of the fitted dose curve at least 0.9, where 1 is the maximum; inconclusive means response in the unintended direction; inactive means score below 0.9.

Each compound was assayed against human Retinoid X Receptor beta (RXRb), RXRB (gene 6257) (UniProt P28702) (assay: ATG_RXRb_TRANS: Attagene TRANS-FACTORIAL HepG2 Assay for human Retinoid X Receptor beta (RXRb) (AID 2283013)).
Chain of human Retinoid X Receptor beta (RXRb), RXRB (gene 6257) (P28702 whole entry, looked up, the tested form may be a part): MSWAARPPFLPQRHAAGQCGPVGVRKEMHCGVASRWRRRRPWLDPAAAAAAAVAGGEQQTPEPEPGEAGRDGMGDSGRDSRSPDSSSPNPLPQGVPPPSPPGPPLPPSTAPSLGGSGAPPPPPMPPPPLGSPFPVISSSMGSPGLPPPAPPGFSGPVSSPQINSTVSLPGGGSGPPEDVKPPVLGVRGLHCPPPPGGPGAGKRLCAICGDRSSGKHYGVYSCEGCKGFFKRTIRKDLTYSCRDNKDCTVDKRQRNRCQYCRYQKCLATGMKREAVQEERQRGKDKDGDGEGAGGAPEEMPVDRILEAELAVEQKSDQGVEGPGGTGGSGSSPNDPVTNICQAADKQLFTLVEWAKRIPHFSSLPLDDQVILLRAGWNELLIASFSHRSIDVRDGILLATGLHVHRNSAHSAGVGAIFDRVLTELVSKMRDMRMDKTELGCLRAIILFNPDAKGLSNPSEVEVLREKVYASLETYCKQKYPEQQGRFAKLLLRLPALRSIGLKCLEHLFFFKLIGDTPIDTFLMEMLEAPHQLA
Summary of the method: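 Readout is reporter transcript induction after 24 h dosing. It is measured by RT-PCR of total RNA followed by fluorescent capillary electrophoresis. HepG2 liver cells carry transfected multiple reporter units driven by an exogenous RXRb-Gal4 fusion; activity is relative to DMSO.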
`CCC(CC)CO` was tested, and the outcome was “inactive”.
With `CC(CO)(CO)[N+](=O)[O-]` the outcome was “inactive”.
For `CCCCCCC(O)CCOC(C)=O` (stereo not given), the outcome was “inactive”.
For `C=C(C)CCCC(C)CCO` (stereo not given), the outcome was “inactive”.
With `CC(C)N(c1ccccc1)C(C)C` the outcome was “inactive”.
In the case of `CC(CO)c1ccccc1` (stereo not given), the outcome is reported as “inactive”.
With `[Na+]` the outcome was “inactive”.
With `NC(=O)c1cnccn1` the outcome was “inactive”.
`C=COCC1CCC(COC=C)CC1` (stereo not given) was tested, and the outcome was “inactive”.
In the case of `CCCOC(=O)CC`, the outcome is reported as “inactive”.
`CC(C)(C)c1cc(CCC(=O)OCCSCCOC(=O)CCc2cc(C(C)(C)C)c(O)c(C(C)(C)C)c2)cc(C(C)(C)C)c1O` was tested, and the AC50 was 33.9 µM (active).
In the case of `CC1=CCC(C(C)C)=CC1`, the outcome is reported as “inactive”.
`C=CCOC(=O)/C=C\C(=O)OCC=C` was tested, and the outcome was “inactive”.
For `O=C(O)c1ccco1`, the outcome was “inactive”.
In the case of `COc1cc(OC)c2ccc(=O)oc2c1`, the outcome is reported as “inactive”.
For `CC(C)CCOC(=O)CC(C)C`, the AC50 was 100 µM (active).
For `CCCCCCCCSCc1cc(C)c(O)c(CSCCCCCCCC)c1`, the outcome was “inactive”.
With `CCCCCCCOC(C)=O` the outcome was “inactive”.

Each compound was assayed against human Thyroid Receptor alpha (THRa1), THRA (gene 7067) (UniProt P10827) (assay: ATG_THRa1_TRANS: Attagene TRANS-FACTORIAL HepG2 Assay for human Thyroid Receptor alpha (THRa1) (AID 2283014)).
Chain of human Thyroid Receptor alpha (THRa1), THRA (gene 7067) (P10827 whole entry, looked up, the tested form may be a part): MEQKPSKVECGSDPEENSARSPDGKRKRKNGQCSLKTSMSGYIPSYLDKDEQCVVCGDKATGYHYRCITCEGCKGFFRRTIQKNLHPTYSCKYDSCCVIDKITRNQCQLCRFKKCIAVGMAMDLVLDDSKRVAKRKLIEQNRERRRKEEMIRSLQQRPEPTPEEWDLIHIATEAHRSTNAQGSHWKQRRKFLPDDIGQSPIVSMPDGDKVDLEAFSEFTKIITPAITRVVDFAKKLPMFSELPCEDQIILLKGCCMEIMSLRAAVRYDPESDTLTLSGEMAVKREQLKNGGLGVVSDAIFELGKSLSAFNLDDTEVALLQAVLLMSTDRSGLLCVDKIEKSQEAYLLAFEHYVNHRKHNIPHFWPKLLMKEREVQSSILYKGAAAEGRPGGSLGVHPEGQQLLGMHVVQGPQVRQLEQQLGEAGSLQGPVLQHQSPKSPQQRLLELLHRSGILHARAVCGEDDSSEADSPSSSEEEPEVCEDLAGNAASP
Summary of the method: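 Reporter transcript induction, read by capillary electrophoresis of 6-FAM-labelled RT-PCR products, reflects activity of a transfected THRa1-Gal4 fusion in HepG2 liver cells. Cells were dosed for 24 h; activity was fitted in the positive direction against DMSO.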
In the case of `CCC(CC)CO`, the outcome is reported as “inactive”.
In the case of `CC(=O)CC(=O)N(C)C`, the outcome is reported as “inactive”.
`C=C(C)CCCC(C)CCO` (stereo not given) was tested, and the outcome was “inactive”.
`Cc1ccncc1` was tested, and the outcome was “inactive”.
`CC1=CCC(C(C)(C)O)CC1` (stereo not given) was tested, and the outcome was “inactive”.
`CC(C)N(c1ccccc1)C(C)C` was tested, and the outcome was “inactive”.
With `CCCCN(CCCC)CCCCCCN(CCCC)CCCC` the outcome was “inactive”.
`CC(CO)c1ccccc1` (stereo not given) was tested, and the outcome was “inactive”.
With `NC(N)=S` the outcome was “inactive”.
With `Cc1cccc(C)c1` the outcome was “inactive”.
`[Na+]` was tested, and the outcome was “inactive”.
In the case of `CCOC(=O)CC(C)C`, the outcome is reported as “inactive”.
In the case of `C=COCC1CCC(COC=C)CC1` (stereo not given), the outcome is reported as “inactive”.
In the case of `CCCOC(=O)CC`, the outcome is reported as “inactive”.
With `CC(C)(C)c1cc(CCC(=O)OCCSCCOC(=O)CCc2cc(C(C)(C)C)c(O)c(C(C)(C)C)c2)cc(C(C)(C)C)c1O` the outcome was “inactive”.
For `C=CCOC(=O)/C=C\C(=O)OCC=C`, the outcome was “inactive”.
`CCOC(=O)CC1(C)OCC(C)O1` (stereo not given) was tested, and the outcome was “inactive”.
For `C1COCO1`, the outcome was “inactive”.
In the case of `COc1cc(OC)c2ccc(=O)oc2c1`, the outcome is reported as “inactive”.
With `CC(C)CCOC(=O)CC(C)C` the outcome was “inactive”.
`CCCCCCCCSCc1cc(C)c(O)c(CSCCCCCCCC)c1` was tested, and the outcome was “inactive”.
`CCCCCCCOC(C)=O` was tested, and the outcome was “inactive”.
